IMPase Li cell: membrane-permeable IMPase blocker, potentiated with lithium | 210,000 compounds, 0.35% hits | Potency, µM (series often up to 59.4 µM), without a hit: top-dose activity, negative = IMPase inhibition, actives largely listed as inhibitors | CHO-M1 cells, IP1 TR-FRET (IP-One), carbachol + lithium;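 note: IP1 builds up when IMPase is blocked and the TR-FRET signal falls; potency is the fitted concentration of half-maximal effect; plate controls were basal vehicle for no effect and high inhibitor control for full effect; nearly all actives have a fitted effect of over 50% in size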
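Concentration–response in CHO-M1 cells, lithium-potentiated; 30 min at 37C. IP1 detected by competitive TR-FRET after 10 min lysis at RT. Hill-fitted AC50.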
HTT cytoprotect: Huntington cell model cytoprotection by ATP luminescence; PC12 HTT-Q103 induced, cytoprotection, ATP luminescence, 40 h; 230,000 compounds, 0.14% hits; AID 1471; Potency, µM (top dose mostly 56.4 µM), for the others: cytoprotection (ATP increase), hits mostly activators; note: potency is the fitted concentration of half-maximal effect; % of control where 0% means no effect; nearly all actives have a fitted effect of over 45% in size
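Readout: ATPlite luminescence (ATP level). Model: stable PC12, inducible Htt exon1 Q103-GFP. Inducer: tebufenozide, 100 nM final. Compounds: dose series. No G418 in medium.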
HttQ103 aggreg: reduces HttQ103-GFP aggregates in PC12 cells. PC12 HttQ103-GFP aggregates, Acumen cytometry, 40 h. Potency, µM (highest dose often 46.1 µM), inactives show at the top dose activity change, negative = inhibition, hits mostly inhibitors. AID 1688. 220,000 compounds, 1.1% hits; note: potency is the fitted concentration of half-maximal effect; % is set by controls: 0 for no effect and ±100 for the full control effect; nearly all actives have a fitted effect of over 60% in size
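Inducible Q103 Huntingtin exon 1–GFP PC12 line, 1500 cells/well in phenol red free DMEM with 5% equine and 5% calf serum. Tebufenozide 100 nM induced expression; compounds titrated; aggregates quantified by cytometry.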
IMPase inh: membrane-permeable compound that blocks inositol monophosphatase | P97697 | CHO-M1 cells, IP1 accumulation, HTRF TR-FRET ratio | inhibition (IP1 accumulation), % at 46.1 µM | 120,000 tested, under 10 active; active = well fitted curve in the direction sought with a large enough effect in the signal ratio, not every such curve was filed as active; inconclusive = small, poorly fitted or top-dose-only effect, or a change in a side signal; inactive = no such curve, though single readings can be large or run the other way; the % refers to the signal ratio;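 note: cells stimulated with carbachol in lithium chloride buffer; plate controls were DMSO basal wells for no effect and reference inhibitor wells for full effect; higher means more IMPase inhibition seen as more IP1 and lower FRET ratio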
Target sequence (P97697 whole entry, looked up): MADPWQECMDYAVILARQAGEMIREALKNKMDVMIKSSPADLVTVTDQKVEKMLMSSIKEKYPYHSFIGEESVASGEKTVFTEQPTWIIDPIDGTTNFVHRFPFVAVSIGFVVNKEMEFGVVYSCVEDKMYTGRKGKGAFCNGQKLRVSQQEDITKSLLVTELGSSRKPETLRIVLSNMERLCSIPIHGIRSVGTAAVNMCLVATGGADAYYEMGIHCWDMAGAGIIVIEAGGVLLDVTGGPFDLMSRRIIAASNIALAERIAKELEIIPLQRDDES
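CHO-M1 cells (CHO stably expressing M1 receptor), compound up to 46 uM final, stimulated with carbachol (50 uM as added) in buffer with 50mM LiCl, pH 7.4, 30 min at 37C. Cytosolic IP1 read by TR-FRET; AC50 from Hill fits.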
ALDH1A1 inh: blocks purified human ALDH1A1 activity; P00352; Purified ALDH1A1, NADH fluorescence, propionaldehyde substrate; Potency, µM (doses to about 75.3 µM), for the others: top-dose activity, negative = inhibition, hits mostly inhibitors; 220,000 compounds, 7.3% hits; active = well fitted inhibition curve with a large enough effect, not every such curve was filed as active; inconclusive = small, poorly fitted or top-dose-only effect, or another doubt; inactive = no such curve, though single readings can be large or run the other way;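 note: potency is the fitted concentration of half-maximal effect; plate controls were no enzyme wells and a reference inhibitor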
HPGD block: blocks human HPGD enzyme activity. P15428. purified HPGD, NADH fluorescence kinetic, PGE2 substrate. Potency, µM, without a hit: at the top dose activity change, negative = inhibition, usual class: inhibitors. 150,000 compounds, 4.3% hits; active = well fitted inhibition curve with a large enough effect, not every such curve was filed as active; inconclusive = small, poorly fitted or top-dose-only effect, or another doubt; inactive = no such curve, though single readings can be large or run the other way; note: potency is the fitted concentration of half-maximal effect; % is set by controls: 0 for no effect and ±100 for the full control effect
Target sequence (P15428 whole entry, looked up): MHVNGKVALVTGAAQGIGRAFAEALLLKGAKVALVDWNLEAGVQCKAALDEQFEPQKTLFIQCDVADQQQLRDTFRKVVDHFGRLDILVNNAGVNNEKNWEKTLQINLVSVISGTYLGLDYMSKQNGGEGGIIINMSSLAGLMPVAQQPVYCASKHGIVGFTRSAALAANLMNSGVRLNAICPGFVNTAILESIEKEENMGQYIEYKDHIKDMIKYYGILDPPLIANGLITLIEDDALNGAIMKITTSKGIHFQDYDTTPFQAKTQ
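NADH formation kinetics: reaction with 30 uM PGE2 and 1 mM NAD+ (final), 20 nM enzyme, Tris-HCl pH 8 with Tween 20, after 15 min compound preincubation at room temperature. Fluorescence change, last versus first of five reads.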
* = called active by the depositor; ? = inconclusive; / = not tested or not shown; ! = not active in a repeat; [ ] = remark or other dose. Most compounds without a hit are left out; they make up all but 9.4% or so of the library. Unless noted, calls come from the whole dose curve; as a rule, active = well fitted curve in the direction sought with a large enough effect; inconclusive = small, poorly fitted or top-dose-only effect, or another doubt; inactive = no such curve, though single readings can be large; an effect the other way counts as inactive or inconclusive.

SMILES	IMPase Li cell	HTT cytoprotect	HttQ103 aggreg	IMPase inh	ALDH1A1 inh	HPGD block
CCN1CCN(Cc2c(O)ccc3c(=O)c(Oc4ccccc4Cl)c(C(F)(F)F)oc23)CC1	/	/	/	4	/	/
CC(C)(C)OC(=O)NCCc1nnc(SCC(=O)c2ccc(Cl)cc2)o1	-3%[38.3 µM]	4%[10 µM]	-5%	18	13µM*	-15%
COc1ccc(-c2oc3ncn4nc(COc5ccc(C)cc5)nc4c3c2-c2ccc(OC)cc2)cc1	/	/	/	-3	/	/
CCNc1ncc2nc(C)c(=O)n(Cc3ccc(F)cc3)c2n1	1%	-290%	/	/	?	/
N#Cc1ccc2c(c1)N(CCCN1CCC(O)CC1)c1ccccc1S2	28%	-25%	-19%	/	1%	-3%
COc1ccc(Nc2cc(C)nc3nc(C)nn23)c(OC)c1	23%	-16%	6%	/	1%	8.9µM*
CCOC(=O)c1ccc(-c2ccc(-c3cc(=O)oc4cc(OC)c(OC)c(OC)c34)cc2)cc1	19%	-62%	/	/	-6%	-6%
C=CCN1c2ccccc2[C@]23C[C@@H](C(=O)OC)N(S(=O)(=O)c4ccc(Br)cc4)C2=NC(C(=O)OC)=C(C(=O)OC)[C@H]13	2%	7%[10 µM]	/	/	16%[13.5 µM]	-6%
O=[N+]([O-])/C=C\c1cc2ccccc2[nH]1	4%	-14%[10 µM]	/	/	-13%[13.5 µM]	-5%
CCCCCCCCCCCCCCCC(N)=O	-3%	-33%	/	/	-4%	-3%
CCOc1cc2[nH]c(=S)n(CCCOC)c(=O)c2cc1OCC	17%[38.3 µM]	?	4µM*	-3	?	-15%
CCOC(=O)c1c(C)[nH]c(C)c1C(=O)CSc1nnnn1-c1ccccc1	8%[38.3 µM]	24%	7%[9.22 µM]	-1	32µM*	-3%
FB(F)F	-6%	-6%	/	/	1%	5%
CCCCOc1cccc(C(=O)NC(=S)Nc2cccnc2)c1	-2%	16%[10 µM]	11%	/	25µM*	-12%
O=C1C(=O)c2ccc(-c3ccccc3)cc2-c2ccccc21	16%	-97%[10 µM]	4.5µM*	?	1%	-12%
Cc1ccccc1NC(=O)C1CCN(C(=O)c2ccc(F)cc2)CC1	/	/	/	0	/	/
O=C(C(=O)N1CCOCC1)c1cn(CC(=O)N2CCc3ccccc3C2)c2ccccc12	3%	/	-6%	/	20µM*	/
COC(=O)c1c(C)c2c(c(C)c1O)OC(=O)c1c(C)c(Cl)c(O)c(Cl)c1O2	-1%	-154%	/	/	8%	7.1µM*!
C=CCN1C(=O)/C(=C/c2ccc(O)c(OC)c2)S/C1=N/c1nccs1	4%	/	-27%	/	1µM*	-17%
CC(NC(=O)COC(=O)C1CSC2(C)CCC(=O)N12)C12CC3CC(CC(C3)C1)C2 (stereo not drawn)	10%	-45%	-1%	/	4.5µM*	/
Cc1ccc2nc3ccc(N4CCN(C)CC4)nn3c(=O)c2c1	-5%[38.3 µM]	-53%	8%	4	?	-23%
N#CCCCSC1=C(C#N)C(c2ccccc2Cl)CC(=O)N1 (stereo not drawn)	8%[38.3 µM]	3%	-5%	-7	?	-13%
CC1CCCN(C(=O)C2CCN(CC(C)c3ccccc3)CC2)C1 (stereo not drawn)	18%	10%[10 µM]	-9%	0	?	22µM*
CC(C)OC(=O)c1c(NC(=O)CCC(=O)O)sc2c1CCCCC2	-11%	/	14%	/	-7%	-4%
Cc1ccccc1Nc1nc(N)nc(CSCc2c(C)noc2C)n1	39%[38.3 µM]	-25%[0.074 µM]	-3%	10	14µM*	-17%
CCOC(=O)c1cnn(-c2c(Cc3ccccc3)c(C)nc3c(-c4ccccc4)c(C)nn23)c1N	27%[38.3 µM]	11%	12%	5	0.1µM*	-8%
Cc1ccc(S(=O)(=O)Oc2ccc(/C=C(/NC(=O)c3ccccc3)C(=O)O)cc2)cc1	-6%	-29%	25%	/	13µM*	/
O=C(O)/C=C\c1c2ccc(=O)c(O)c-2oc2c(O)c(O)ccc12	7%	0%[10 µM]	/	/	3%[13.5 µM]	2.8µM*
N#Cc1ccc(CN2CCCC3(CCNCC3)C2)cc1	16%	9%	/	/	-5%	-2%

From PubChem BioAssay
